Each structure is given as a SMILES string. About 83,000 compounds went through this panel and 20% of them were active in at least one assay; those are over-represented in the sample as a whole.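 For each line, cells grew in 96-well plates with the test compound present at a single concentration for 48 hours.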 Values without a mark were called inactive. Active and inactive are the calls of the source. The calls were made as follows: active = growth percent below 10; inactive = the rest.

Experimental findings from PubChem BioAssay (NCI) are described below.

Test systems include NCI-H23 lung; NCI-H226 lung; NCI-H322M lung; HOP-62 NSCLC; NCI-H460 lung; HOP-92 NSCLC; NCI-H522 lung; A549/ATCC NSCLC; 786-0 renal; COLO 205 colon.
What all share (experiment): NCI-60 one-dose screen, 48 h (100 = growth as untreated, 0 = no growth, -100 = all killed)
Common to all, as to conditions: 10 µM unless noted

Regarding `Nc1nc(-c2cc3c(cc2Cl)NC(=O)/C3=C/c2ccc(Cl)cc2)cs1`, the growth is 49.1% in the test on NCI-H23 lung; 72.3% in the test on NCI-H226 lung; 59.7% in the test on NCI-H322M lung; 63% in the test on HOP-62 NSCLC; 53.1% with NCI-H460 lung; 17.8% in the test with HOP-92 NSCLC. Further, the growth was 17.3% in the test on NCI-H522 lung, 64.5% in the test on A549/ATCC NSCLC, 43.7% in the test with 786-0 renal and 61.7% in the test with COLO 205 colon.

As for `COc1ccc(Cl)cc1NC(=O)c1cc2c([nH]1)-c1nc(NC(=O)C(C)C)sc1CC2`, the growth in the test with NCI-H23 lung was 83.5%; in the test with NCI-H226 lung, 79.5%; in the test with NCI-H322M lung, 92.8%; in the test with HOP-62 NSCLC it was 75.3%; with NCI-H460 lung, 106%; in the test on HOP-92 NSCLC, 90%. Besides, the growth was 63.7% in the test with NCI-H522 lung, 91.1% in the test with A549/ATCC NSCLC, 105% with 786-0 renal and 102% in the test with COLO 205 colon.

Consider `Nc1ccc(S(=O)(=O)Nc2ccnn2-c2ccccc2)cc1`, for which the growth in the test with NCI-H23 lung was 107%; in the test with NCI-H226 lung, 106%; in the test with NCI-H322M lung, 95%; in the test on HOP-62 NSCLC, 112%; in the test on NCI-H460 lung it was 108%; in the test with HOP-92 NSCLC, 97.9%. Further, the growth with NCI-H522 lung is 101%; in the test on A549/ATCC NSCLC, 97.7%; in the test with 786-0 renal it was 105%; in the test on COLO 205 colon it was 109%.

For the compound `c1ccc(CNCCN(CCNCc2ccccn2)Cc2ccc3ccccc3c2)nc1`, the growth with NCI-H23 lung was 21.5%; in the test with NCI-H226 lung it was -17.9% (active); in the test on NCI-H322M lung, 12.2%; with HOP-62 NSCLC, -17.4% (active); in the test with NCI-H460 lung, -7.2% (active); in the test with HOP-92 NSCLC, -7.66% (active). Besides, the growth is 14.1% with NCI-H522 lung, -14.5% (active) in the test on A549/ATCC NSCLC, -46.4% (active) with 786-0 renal and -5.97% (active) with COLO 205 colon.

In the case of `COc1cccc(/C=N/C(=S)NC2(C)C3CCC(C3)C2(C)C)c1O` (stereo not given), the growth is 94.7% with NCI-H23 lung; 93.1% in the test with NCI-H226 lung; 73.1% with NCI-H322M lung; 92% with HOP-62 NSCLC; 60.2% in the test on NCI-H460 lung; 93.3% in the test on HOP-92 NSCLC. Further, the growth with NCI-H522 lung was 69.7%; in the test on A549/ATCC NSCLC it was 74.7%; in the test on 786-0 renal it was 88%; with COLO 205 colon, 89.6%.

Turning to `CS(=O)(=O)Nc1cccc(-c2ccc3ncnc(Nc4ccc(F)c(Cl)c4)c3c2)c1`, the growth in the test on NCI-H23 lung is 42.6%; with NCI-H226 lung, 44.5%; in the test on NCI-H322M lung it was 15%; in the test with HOP-62 NSCLC, 39.8%; with NCI-H460 lung, 20%; in the test on HOP-92 NSCLC it was 34.6%. Further, the growth with NCI-H522 lung is -23.6% (active); in the test on A549/ATCC NSCLC it was 25.3%; with 786-0 renal, -6.08% (active); with COLO 205 colon it was -33.3% (active).

Consider `O=c1[nH]ccc2nc(N3CCC(O)CC3)nc(Nc3cccc(C(F)(F)F)c3)c12`, for which the growth in the test on NCI-H23 lung was 62.2%; in the test on NCI-H226 lung, 57.4%; with NCI-H322M lung it was 102%; with HOP-62 NSCLC it was 92.9%; with NCI-H460 lung, 73.4%; in the test with HOP-92 NSCLC it was 105%. In addition, the growth with NCI-H522 lung was 51.7%; in the test with A549/ATCC NSCLC, 53.4%; with 786-0 renal, 58.3%; with COLO 205 colon, 35.7%.

In the case of `C=CCn1c(SCC(=O)Nc2ccc(C(=O)/C=C/c3cc(OC)c(OC)c(OC)c3)cc2)nnc1-c1ccc(OC)cc1`, the growth is 22.2% in the test on NCI-H23 lung; -36.5% (active) in the test with NCI-H226 lung; 17.3% with NCI-H322M lung; -32.5% (active) in the test on HOP-62 NSCLC; 0.762% (active) with NCI-H460 lung; 21.3% in the test with HOP-92 NSCLC. For the same compound, the growth with NCI-H522 lung was -16.8% (active); in the test with A549/ATCC NSCLC, 4.04% (active); with 786-0 renal, -30.8% (active); with COLO 205 colon, -7.79% (active).

Take `COc1cc(Br)c(-c2nc(-c3ccccc3)c(-c3ccccc3)n2Cc2ccccc2)cc1OC`: the growth is 46.8% with NCI-H23 lung; 70.4% with NCI-H226 lung; 75.1% in the test on NCI-H322M lung; 91.8% in the test with HOP-62 NSCLC; 48.9% in the test on NCI-H460 lung; 45.7% in the test on HOP-92 NSCLC. The growth with NCI-H522 lung was 39.6%; with A549/ATCC NSCLC it was 37%; in the test with 786-0 renal, 67.9%; in the test on COLO 205 colon, 30.2%.

As for `O=C(O)c1ccc2nc(-c3ccc(OCCCCCOc4ccc(-c5nc6ccc(C(=O)O)cc6[nH]5)cc4)cc3)[nH]c2c1`, the growth in the test with NCI-H23 lung is 46%; in the test on NCI-H226 lung, 63.4%; in the test with NCI-H322M lung, 91.5%; in the test on HOP-62 NSCLC it was 91.9%; in the test on NCI-H460 lung it was 109%; in the test on HOP-92 NSCLC, 100%. In addition, the growth with NCI-H522 lung is 92.8%; in the test with A549/ATCC NSCLC it was 81.7%; with 786-0 renal, -20.8% (active); with COLO 205 colon it was 8.79% (active).

In the case of `O=C(Nc1cccc(-n2ccc3c(NC(=O)c4ccccc4)nccc32)c1)Nc1ccc(Cl)c(C(F)(F)F)c1`, the growth in the test with NCI-H23 lung is 13%; in the test with NCI-H226 lung it was 21.7%; in the test with NCI-H322M lung, 39.5%; in the test on HOP-62 NSCLC, 33.4%; with NCI-H460 lung it was -0.783% (active); with HOP-92 NSCLC, 2.86% (active). In addition, the growth in the test on NCI-H522 lung was -51.5% (active); in the test on A549/ATCC NSCLC it was 9.59% (active); in the test on 786-0 renal it was -14.8% (active); with COLO 205 colon, -51.6% (active).
